# Measured values: the supplement of paper PMC8728848
# The entries come from a sample that favours the strongest signals as a whole.
# B1: Epa1-NP-mutant-E227A (Candida glabrata), Q6VBJ0 (protein)
# chain: MILNPALFLNKCVCIYTTLILLLLTNGGYATSSNDISLASKDPTTFPLGCSPDITTPKKGLSMELYSYDFRKKGSYPCWDAAYLDPNYPRTGYKSHRLLAKVDGVTGNINFYYHATKGCTPQLGHLPASYNYPKPLTMTNFTMLLYGYFRPKVTGFHTFTISADDLLFVNFGAGNAFDCCRRDSSADHFGNYQAYAIWGSKTAKDELTVHLDAGVYYPIRLFYNNRAYDGALSFTFKTESNENTVSDFSEYFFSLDDTEEGCPGLISYDSSCASVKTSKIIGIDYHTETPNENLVPITKTIYHLGIPCTGTTTTPLCGSGFYDPLANKCVTINTSSTSSVTKTTSHTTSKEVSFHSSISSQKTLIPKSIPSPYGPIKSQSIPTEMETSSEISSSEYAFSDVISTPSHSPYTKKHSSLNSSSYTSTVIHSLTSYSISQGIFSTSLSEQNITSKSSTDKFSTATSMSNNITQSSIIISQFSTNNENYTTTSMHTSSDKISTETLNNSISTTTSILFSNSSTILKNNTTIISSDKDTHYHPVNPTIVCSTNKTEIICASITQPSISNSNNHWSSSVLKFNSTTVRSTLPSSAGSNETSINVPFSSSTESNTSTSSTSTSNSKMVRSTLPSSAGSNETSISVPFSSSTESNTSTSSTSTSNSKMVRSTLPSSAGSNETSINVPFSSSTESNTSTSSTSTSNSKTVRSTPFSSAGIIMTSLSQRNNKSASSYASSNSKCYNTADSCRKVHSTPSYLLTSSYTSEGVDYDCSLVSTKLKINDTNCVNNKHTTKSCLKTSVTTTIPTLEIKTARKSSSNTIGLHSYPTSSPNKSISSAPIIGYISSFKTIKTASPSYQTSDLTTITTITSLNNPGSTAVENTHESNDKSRKTSSNDISSKHSVIKETKDAVESSNKSHQTNTLKCSSIIIASSSHNSYESLGGTTLTLTLSKVYSPQNNDTLPFLEISEVNPSRTVLPESSKMMQYLTSTEERNKTARNTIATNIVSISTFHFEGEGNAIRMGYTQLLLMLIGIIVMNIGT
# Legend:
# Assay in all cases: glycan array binding signal (z-score within array); higher = stronger binding
# Conditions in all cases: glycan notation: IUPAC condensed, linker removed; mutation: E227A
# GalNAc4S6S(b1-4)GlcNAc = biological target: GalNAc4S6S(b1-4)GlcNAc
# Summary of the method: (§1)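 Glycan array data came from 3228 arrays in the Consortium for Functional Glycomics database, and only arrays with an available protein sequence were kept. Glycan names were put into IUPAC-condensed notation, and columns mapping to the same glycan were averaged. The binding signal is a within-array Z-score, averaged across arrays of one protein sequence run at different concentrations or buffers and across linkers. A negative Z-score can be read as non-binding.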
# Glc(a1-6)Glc(a1-6)Glc = biological target: Glc(a1-6)Glc(a1-6)Glc
# Summary of the method: as §1
# [1] = biological target: GlcNAc(a1-4)Gal(b1-4)GlcNAc
# Summary of the method: as §1
# [2] = biological target: GlcNAc(a1-4)Gal(b1-4)GlcNAc(b1-3)Gal(b1-4)Glc
# Summary of the method: as §1
# [3] = biological target: GlcNAc(b1-2)Man(a1-3)[GlcNAc(b1-2)Man(a1-6)]Man(b1-4)GlcNAc(b1-4)GlcNAc
# Summary of the method: as §1
# GlcNAc(b1-3)Fuc = biological target: GlcNAc(b1-3)Fuc
# Summary of the method: as §1
# [4] = biological target: GlcNAc(b1-3)Gal(b1-3)GalNAc
# Summary of the method: as §1
# [5] = biological target: GlcNAc(b1-3)Gal(b1-4)GlcNAc(b1-3)Gal(b1-4)GlcNAc(b1-2)[GlcNAc(b1-3)Gal(b1-4)GlcNAc(b1-3)Gal(b1-4)GlcNAc(b1-6)]Man(a1-6)[GlcNAc(b1-3)Gal(b1-4)GlcNAc(b1-3)Gal(b1-4)GlcNAc(b1-2)Man(a1-3)]Man(b1-4)GlcNAc(b1-4)[Fuc(a1-6)]GlcNAc
# Summary of the method: as §1
# [6] = biological target: GlcNAc(b1-3)Gal(b1-4)GlcNAc(b1-6)[GlcNAc(b1-3)Gal(b1-3)]GalNAc
# Summary of the method: as §1
# GlcNAc(b1-3)GalNAc = biological target: GlcNAc(b1-3)GalNAc
# Summary of the method: as §1
# [7] = biological target: Man(a1-2)Man(a1-3)[Man(a1-2)Man(a1-6)]Man
# Summary of the method: as §1
# [8] = biological target: Man(a1-2)Man(a1-3)[Man(a1-6)]Man(a1-6)[Man(a1-2)Man(a1-3)]Man(b1-4)GlcNAc(b1-4)GlcNAc
# Summary of the method: as §1
# [9] = biological target: Man(a1-3)[Man(a1-6)]Man(a1-6)[Man(a1-3)]Man
# Summary of the method: as §1
# [10] = biological target: Neu5Ac(a2-3)Gal(b1-3)[Fuc(a1-4)]GlcNAc
# Summary of the method: as §1
# [11] = biological target: Neu5Ac(a2-3)Gal(b1-3)]Neu5Ac(a2-3)Gal(b1-4)]GlcNAc
# Summary of the method: as §1
# [12] = biological target: Neu5Ac(a2-3)Gal(b1-4)GlcNAc(b1-3)Gal(b1-4)GlcNAc(b1-3)Gal(b1-4)GlcNAc
# Summary of the method: as §1
# [13] = biological target: Neu5Ac(a2-3)Gal(b1-4)[Fuc(a1-3)]GlcNAc(b1-3)GalNAc
# Summary of the method: as §1
# [14] = biological target: Neu5Ac(a2-3)Gal(b1-4)[Fuc(a1-3)]GlcNAc(b1-6)[Neu5Ac(a2-3)Gal(b1-3)]GalNAc
# Summary of the method: as §1
# [15] = biological target: Neu5Ac(a2-6)Gal(b1-4)GlcNAc(b1-2)Man(a1-3)Man(b1-4)GlcNAc(b1-4)GlcNAc
# Summary of the method: as §1
# [16] = biological target: Neu5Ac(a2-6)Gal(b1-4)GlcNAc(b1-2)Man(a1-6)[Man(a1-3)]Man(b1-4)GlcNAc(b1-4)GlcNAc
# Summary of the method: as §1
# [17] = biological target: Neu5Ac(a2-6)Gal(b1-4)GlcNAc(b1-3)Gal(b1-4)GlcNAc(b1-6)[Gal(b1-3)]GalNAc
# Summary of the method: as §1
# [18] = biological target: Neu5Ac(a2-8)Neu5Ac(a2-8)Neu5Ac(a2-3)[Gal(b1-3)GalNAc(b1-4)]Gal(b1-4)Glc
# Summary of the method: as §1
binder,measurement,setting,value
B1,glycan array binding signal (z-score),GalNAc4S6S(b1-4)GlcNAc,-0.197
same,glycan array binding signal (z-score),Glc(a1-6)Glc(a1-6)Glc,-0.201
same,glycan array binding signal (z-score),[1],-0.198
same,glycan array binding signal (z-score),[2],-0.194
same,glycan array binding signal (z-score),[3],-0.191
same,glycan array binding signal (z-score),GlcNAc(b1-3)Fuc,-0.185
same,glycan array binding signal (z-score),[4],-0.176
same,glycan array binding signal (z-score),[5],-0.163
same,glycan array binding signal (z-score),[6],-0.207
same,glycan array binding signal (z-score),GlcNAc(b1-3)GalNAc,-0.214
same,glycan array binding signal (z-score),[7],-0.166
same,glycan array binding signal (z-score),[8],-0.198
same,glycan array binding signal (z-score),[9],-0.196
same,glycan array binding signal (z-score),[10],-0.197
same,glycan array binding signal (z-score),[11],-0.213
same,glycan array binding signal (z-score),[12],-0.202
same,glycan array binding signal (z-score),[13],-0.12
same,glycan array binding signal (z-score),[14],-0.16
same,glycan array binding signal (z-score),[15],-0.2
same,glycan array binding signal (z-score),[16],-0.2
same,glycan array binding signal (z-score),[17],0.553
same,glycan array binding signal (z-score),[18],-0.194
